Sampled rows, rich in hits. Any-hit rate of the full collection: about 22%.
Pf growth 96h – Primary qHTS for delayed death inhibitors of the malarial parasite plastid, 96 hour incubation. P. falciparum luciferase reporter growth, 96 h. Potency, µM (highest dose often 28.7 µM), for the others: top-dose activity change, negative = inhibition, actives largely listed as inhibitors. 320,000 tested, 6.9% active. AID 504834, 2011; further: potency means the concentration at half of the fitted maximal effect; on the % scale 0 is the no-effect control and ±100 the full control effect
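Erythrocytes infected with luciferase-expressing P. falciparum were dispensed at 2% hematocrit and 0.05% parasitemia (final), then incubated with compounds 96 hours at 37 C in 5% CO2. Luminescence after detection reagent addition reported growth.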
Pf growth 48h – Primary qHTS for delayed death inhibitors of the malarial parasite plastid, 48 hour incubation. 310,000 tested, 5.9% active. P. falciparum luciferase growth in erythrocytes, 48 h. Potency, µM (titrated, usually from 28.7 µM), for the others: top-dose activity change, negative = inhibition, most hits filed as inhibitors; further: potency means the concentration at half of the fitted maximal effect; on the % scale 0 is the no-effect control and ±100 the full control effect
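Parasite viability was followed by luminescence of a genomically integrated firefly luciferase. Cultures held 0.1% parasitemia at 2% hematocrit (final), incubated under 5% CO2 at 37 C.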
Shiga inhibitor – A qHTS for Small Molecule Inhibitors of Shiga Toxin. inhibition, % at 38.7 µM. Vero cells, Shiga toxin protein synthesis inhibition reporter. 290,000 tested, 9.2% active; in the data active means inhibition mostly above about 28%, no sharp cut-off; inactive means mostly below about 43%; further: 0% is about no effect
LmPK inh – qHTS Assay for Inhibitors of Leishmania Mexicana Pyruvate Kinase (LmPK). purified LmPK, Kinase-Glo ATP luminescence, 1 h. 290,000 tested, 0.37% active. Potency, µM (highest dose often 57.5 µM), for inactives: top-dose activity change, negative = inhibition, usual class: inhibitors. Q27686; further: potency means the concentration at half of the fitted maximal effect; on the % scale 0 is the no-effect control and ±100 the full control effect
Target sequence (Q27686 whole entry, looked up): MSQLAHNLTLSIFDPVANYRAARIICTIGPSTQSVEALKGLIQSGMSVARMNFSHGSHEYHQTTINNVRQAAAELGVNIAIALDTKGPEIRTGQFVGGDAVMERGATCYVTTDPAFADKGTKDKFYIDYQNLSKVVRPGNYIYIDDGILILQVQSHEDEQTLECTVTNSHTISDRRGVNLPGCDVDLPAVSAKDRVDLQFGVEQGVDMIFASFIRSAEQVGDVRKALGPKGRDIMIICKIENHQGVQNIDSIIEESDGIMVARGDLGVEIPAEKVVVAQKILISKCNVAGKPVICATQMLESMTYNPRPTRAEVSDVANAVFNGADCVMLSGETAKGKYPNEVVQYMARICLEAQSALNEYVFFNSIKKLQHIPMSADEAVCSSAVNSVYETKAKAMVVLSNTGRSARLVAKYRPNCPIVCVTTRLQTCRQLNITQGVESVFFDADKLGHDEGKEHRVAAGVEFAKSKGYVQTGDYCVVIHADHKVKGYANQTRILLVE
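In 50 mM imidazole pH 7.2 with 7 mM MgCl2, LmPK (0.1 nM) turned over PEP (0.5 mM) and ADP (0.1 mM) for 1 h at room temperature. Luciferase read-out of ATP.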
CHX counter – Cycloheximide Counterscreen for Small Molecule Inhibitors of Shiga Toxin. cell reporter, cycloheximide protein synthesis inhibition counterscreen. max response, %. 300,000 tested, 12% active; in the data active means max response mostly above about 13%, no sharp cut-off; inactive means mostly below about 14%; further: read at 38.3 µM for the half of the compounds with a filed dose; 0% is about no effect
* marks the source's active call; other numbers are inactive results; ? = inconclusive; / = not tested or not shown; [ ] = dose if it differs, or a comment. Unless noted, the call rests on the fitted dose curve; in most records, active means well fitted inhibition curve with a large enough effect; inconclusive means small, poorly fitted or top-dose-only effect, or another doubt; inactive means no such curve, though single readings can be large or run the other way.

SMILES	Pf growth 96h	Pf growth 48h	Shiga inhibitor	LmPK inh	CHX counter
OC(COCc1ccccc1)CN1CCN(Cc2ccc3c(c2)OCO3)CC1 (configuration not stated)	-28%	6%	-10	0%	-3
C=CCOc1ccc(CNCc2cccnc2)cc1	?	19%	15	-5%	8.5*
CC1=C(C(=O)Nc2ccc(CC(=O)NCc3ccccc3C)cc2)SCCO1	?	46%	55*	-4%	22*
COc1ccc([C@H]2CC(=O)C=C(c3ccc4c(c3)OCO4)C2)cc1OC	-13%	?	/	/	/
COc1cc(CNCC(C)C)cc(Br)c1OCC(=O)Nc1ccccc1	10µM*	9.3µM*	-10	3%	-2
C[C@H]1C=C(C(=O)NC2CC2)O[C@@H](OCc2ccc(CO)cc2)C1	65%	47%	43	-2%	13*
Clc1cccc(Oc2ncc(CN3CCOCC3)s2)c1	92%	58%	25	-1%	20*
Cc1nnsc1C(=O)NC1CCCc2c1cnn2-c1ccc(C(C)(C)C)cc1 (configuration not stated)	?	?	28	7%	5
Cc1ccc(NC(=O)C(=O)NCCCN2CCOCC2)c(C)c1	-3%	0%	16	-3%	3
Cc1ccc(NC(=O)N2CCCc3ccccc32)cc1C	-39%	100%	53*	-1%	39*
CC1(C)Cc2c(C#N)c(NCCc3ccccc3)nc(-c3ccco3)c2CO1	-1%[5.75 µM]	0%	-11	-1%	3
CCN(CC)S(=O)(=O)c1ccc(OC)c(NC(=O)c2ccc(-n3cncn3)c([N+](=O)[O-])c2)c1	-8%	?	/	/	/
c1ccc(-c2cn3nc4c(nc3n2)CCCC4)cc1	19%	/	2	0%	34
CCOC(=O)O[C@]1(C(=O)OCCl)CC[C@@H]2[C@H]3CCC4=CC(=O)C=C[C@]4(C)[C@@H]3[C@@H](O)C[C@@]21C	-21%	-19%	/	/	/
Cc1ccc(OCc2cc(C(=O)N(C)CC3CCOCC3)no2)cc1C	?	-15%	133*	-5%	77*
Cc1cccc(NC(=O)Nc2cccc(C#N)c2)n1	?	36%	21	-2%	36*
O=C(COC(=O)CNS(=O)(=O)/C=C/c1ccccc1)Nc1cccc2ccccc12	1%	4%	-7	0%	6
CSc1cccc(NC(=O)c2sc3nc4n(c(=O)c3c2C)CCC4)c1	?	41%	50*	5%	17*
CC(C)N(CCO)C(=O)CCc1nnc(CCCc2ccccc2)o1	38%	0%	63*	-1%	39*
CC(=O)N1CCCc2cc(S(=O)(=O)N(C)Cc3ccccc3)ccc21	?	-16%	-6	-1%	-1
COc1ccc(NCC(=O)N/N=C/C=C\c2ccccc2)cc1	2.6µM*	16%	19*	6%	21*
CC1CCCN(CCCN2C(=O)C3C(C(=O)Nc4cccc(Cl)c4)C4C=CC3(O4)C2C(=O)NC2CCCCC2)C1 (configuration not stated)	-3%	?	2	0%	-4
COc1ccc(CN(C)C(=O)c2ccc(NS(=O)(=O)c3ccc(F)cc3)cc2)c(OC)c1OC	?	?	19	-11%	-2
CCSc1ccccc1C(=O)Nc1ccc([N+](=O)[O-])cc1OC	-2%	?	3	-1%	-2
CCC(C)NC(=O)c1ccccc1NC(=O)CN(c1ccc(OC)cc1)S(C)(=O)=O (configuration not stated)	-26%	/	-18	0%	-2
SMILES	Pf growth 96h	Pf growth 48h	Shiga inhibitor	LmPK inh	CHX counter
COc1ccccc1OCc1cc(-c2ccccc2)no1	384%	369%	89*	-1%	68*
CCC(Oc1ccccc1)C(=O)Nc1ccc(-c2nnc(-c3ccco3)o2)cc1 (configuration not stated)	-23%	-90%	89*	0%	36*
COc1ccc(C(=O)Nc2ccc(N3CCN(C(=O)c4cccs4)CC3)cc2)cc1Br	9.3µM*	?	-2	1%	9
CC(C)(O)C(=O)N=Nc1c(O)[nH]c2ccccc12	2%	112%	61*	-8%	33*
CC(C)c1ccc(C2NC(=O)CCC2[N+](=O)[O-])cc1 (configuration not stated)	57%	15%	-6	3%	-1
COC(=O)C(CC(=O)c1ccc(Br)cc1)n1ccnc1 (configuration not stated)	-30%	?	-1	10µM*	1
O=C(C[n+]1cc(-c2ccc(Cl)cc2)n2c1CCC2)N1c2ccccc2Sc2ccccc21	?	1.7µM*	-1	-5%	-2

Compound activity: PubChem BioAssay, National Center for Advancing Translational Sciences (NCATS)
